From PubChem BioAssay (NCI)
The panel holds about 83,000 compounds, 20% with a hit somewhere; the sample as a whole holds those more often.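 Cells were grown in 96-well plates and exposed to the test compound at a single concentration for 48 hours; results are reported as percent growth, with values below 10 considered active.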 Unmarked numbers belong to inactive results. Active and inactive are the calls of the source.

Legend:
Assay in all cases: NCI-60 one-dose screen, 48 h (100 = growth as untreated, 0 = no growth, -100 = all killed)
Settings in all cases: 10 µM unless noted
[1] = tested on: HCT-15 colon
[2] = tested on: HT29 colon
[3] = tested on: SNB-75 CNS
[4] = tested on: SNB-19 CNS
[5] = tested on: U251 CNS
[6] = tested on: PC-3 prostate
[7] = tested on: SK-MEL-5 melanoma
[8] = tested on: UACC-62 melanoma
[9] = tested on: LOX IMVI melanoma
[10] = tested on: SK-MEL-28 melanoma

SMILES | growth [1] | growth [2] | growth [3] | growth [4] | growth [5] | growth [6] | growth [7] | growth [8] | growth [9] | growth [10]
COc1cc(C2=NN(C(C)=O)C(c3cccc(Nc4ccnc5cc(C(F)(F)F)ccc45)c3)C2)cc(OC)c1OC (stereo not given) | 39.9% | 22.1% | 76.1% | 60.9% | 58.7% | 25% | 27.8% | 69% | 53.2% | 66.5%
COCCOC(=O)COc1ccc(OC)cc1 | 98.1% | 114% | 91.8% | 97.4% | 102% | 96.8% | 93.8% | 96.2% | 102% | 109%
CCOC(=O)CC[C@H](NC(=O)c1ccc(NC)c2ccccc12)C(=O)OCC | 96.1% | 105% | 91.8% | 92.4% | 97.8% | 80.2% | 97.2% | 89.7% | 93.8% | 103%
CCOC(=O)/C(=C/c1c(-c2ccccc2)[nH]c2ccccc12)C(=O)c1ccc(Cl)cc1 | 21.2% | 44% | 35% | 79.4% | 50.5% | 12.5% | 53.4% | 43.5% | 44.3% | 75.6%
Nc1c(C(=O)Nc2ccccn2)sc2nc3c(cc12)CCCCCC3 | 20.2% | 3.49% (active) | -1.5% (active) | 22.3% | 16% | 20.9% | 9.47% (active) | 24.8% | 36.2% | 51.2%
COc1ccc(C2=NN(c3ccc(S(N)(=O)=O)cc3)C(c3ccc(Cl)cc3)C2)c(O)c1 (stereo not given) | 52.7% | 49.9% | 70.1% | 85.3% | 57.7% | 27.7% | 75.4% | 52.9% | 77.2% | 74.9%
OCCNc1nc(NCCO)nc(Nc2ccc(C3=NN(c4ccc(Cl)cc4)C(c4ccc(Cl)cc4)C3)cc2)n1 (stereo not given) | 48.4% | 30.5% | 51.1% | 78.1% | 43% | 32.8% | 78.2% | 77.9% | 28.2% | 54.4%
COc1cccc(NC(=O)Nc2ccc(Oc3ncnc4[nH]c(C)c(C)c34)cc2)c1 | 87.9% | 75.4% | 87.2% | 89.7% | 76.9% | 80.8% | 88% | 74.2% | -54.9% (active) | 103%
CCCCCCC/C=C/[C@H]1O[C@]23C(=O)C[C@@]4(C[C@@H](OC5OC(CO)C(O)C(O)C5O)C[C@@H]4[C@H]2C=C1C)OC3=O (stereo not given in full) | -5.27% (active) | 0.865% (active) | 70.6% | 21.2% | -2.96% (active) | 21% | 8.74% (active) | 14.2% | -67.7% (active) | -5.61% (active)
C#C[C@@]1(O)[C@@H](CO)O[C@@H](n2cc(F)c3c(N)ncnc32)[C@@H]1O | -5.29% (active) | 5.9% (active) | -34.3% (active) | 20.7% | 8.64% (active) | 5.02% (active) | -86.9% (active) | -51.9% (active) | -66.3% (active) | 45.2%
O=C(O)COc1ccc2c(=O)c3sc4c(=O)c5ccccc5c(=O)c4c3c(=O)c2c1 | -75% (active) | -37.4% (active) | -42% (active) | 0.0814% (active) | 29.8% | 54% | -99.6% (active) | -91.4% (active) | -37.6% (active) | -16.2% (active)
C=C(C)[C@@H]1CC[C@]2(C(=O)OCCOCCOCC[P+](c3ccccc3)(c3ccccc3)c3ccccc3)CC[C@]3(C)[C@H](CC[C@@H]4[C@@]5(C)CC[C@H](OC(C)=O)C(C)(C)[C@@H]5CC[C@]43C)[C@@H]12 | -81.3% (active) | -88.5% (active) | -87.2% (active) | -93.6% (active) | -95.4% (active) | -90.2% (active) | -98.5% (active) | -86.5% (active) | -93.2% (active) | -86.7% (active)
NC(=O)c1ccc2nc3c(n2c1)C(=O)C(=O)c1ccccc1-3 | -63.4% (active) | -7.62% (active) | -95% (active) | -97.5% (active) | -98.6% (active) | -48.3% (active) | -100% (active) | -94.1% (active) | -78.4% (active) | -82.2% (active)
CCCn1c2cc(OCc3cn(-c4ccc(Cl)cc4)nn3)ccc2c2ccnc(C)c21 | 67.6% | 30.7% | 92.5% | 80.6% | 47.5% | 71.2% | 70.6% | 74.9% | 65.1% | 92.3%
S=C(Nc1ccc(Cl)cc1)c1ccccn1 | 98.1% | 94.1% | 79.7% | 92.2% | 88.6% | 85.6% | 94.1% | 82.5% | 88.4% | 107%
COc1ccc2[nH]c3nc4cnccc4cc3c2c1 | 97.9% | 99.7% | 97.5% | 105% | 98.9% | 104% | 108% | 117% | 105% | 114%
CCCCc1ccc(N=Nc2ccc(OCC[N+](C)(C)C)cc2)cc1 | 61% | 26.3% | 15.4% | 1.8% (active) | -51.1% (active) | 24.2% | 89.4% | 53.9% | 33.6% | 88.9%
Oc1ccc(CNNc2ccnc3c(O)cccc23)c2cccnc12 | 23.9% | 73.8% | 54.9% | 29.7% | 25.8% | 29.7% | -20.2% (active) | 24.6% | 16.4% | 49.7%
O=C(/C(=C/c1ccc([N+](=O)[O-])cc1)SCc1ccccc1)c1ccc(Cl)cc1 | 34.3% | 52% | 85% | 70.6% | 61.6% | 60.9% | 73% | 9.57% (active) | 32.6% | 94.6%
O=CN1N=C(c2ccc(Cl)cc2)CC1c1cccc(Nc2ccnc3cc(C(F)(F)F)ccc23)c1 (stereo not given) | 71.2% | 58.5% | 74.9% | 70.6% | 64.1% | 48.9% | 1.24% (active) | 63.7% | 51.5% | 90.8%
Cc1c(C(=O)Nc2nc3ccccc3[nH]2)cnn1-c1ccccn1 | 104% | 66% | 104% | 101% | 97.4% | 93.1% | 99.9% | 107% | 104% | 112%
COC(=O)/C=C1\SC(=Nc2cccc(OC)c2)N(CCc2c[nH]c3ccccc23)C1=O | 39.9% | 12.2% | 85% | 72.9% | 53.9% | 40.1% | 77.2% | 44.1% | 49.3% | 89.6%
Cc1ccc2nc3nc4ccc[nH]c4cc3c2c1 | 60.4% | 76.8% | 72.3% | 97.3% | 92.5% | 87.5% | 71.7% | 94.3% | 97.9% | 116%
Nc1ccccc1NC(=O)c1ccc(CSc2nc(N3CCOCC3)c3cccn3n2)cc1 | 20.1% | 0.895% (active) | 20.3% | 32.7% | 2.15% (active) | 23.1% | -41.1% (active) | -31.9% (active) | -38.6% (active) | 16.3%
S=c1ssnc1-c1cc2ccccc2o1 | 71.1% | 56.6% | 80.8% | 82% | 91.5% | 14.9% | 68.7% | 86.6% | 60.5% | 93.2%
C=C(C)[C@@H]1CC[C@]2(C(=O)n3ccnc3)CC[C@]3(C)[C@H](CC[C@@H]4[C@@]5(C)CCCNC(C)(C)[C@@H]5CC[C@]43C)[C@@H]12 | 3.01% (active) | 1.76% (active) | 81.1% | 52.6% | -45.5% (active) | 12.9% | -97.9% (active) | 31.9% | -92% (active) | -51.5% (active)
